Results filed as inconclusive are left out. Calls of active or inactive are those of the source. The calls were made as follows, unless noted: active = hit-call score of the fitted dose curve at least 0.9, where 1 is the maximum; inactive = score below 0.9.
Assays:
[1] = IUF_NPC1a_proliferation_area_72hr: Leibniz Research Institute for Environmental Medicine (IUF) 72-hour Neural Progenitor Cell Proliferation Area Assay (NPC1a) (AID 2284208)
In short: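 Spheres of 0.3 mm are plated singly in growth-factor medium and exposed from day 0. After three days at 37C and 5% CO2, sphere area is measured by phase contrast imaging, with activity referenced to DMSO.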

[2] = IUF_NPC1_viability_72hr: Viability Assessment at 72 hours in the Leibniz Research Institute for Environmental Medicine (IUF) Neural Progenitor Cell Proliferation Assay (NPC1) (AID 2284209)
In short: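 Three-day continuous exposure of human neural progenitor spheres under EGF/FGF-driven proliferation; cell viability scored by alamar blue signal versus DMSO.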

[3] = CCTE_Mundy_HCI_Cortical_Synap_Neur_Matur_NeuriteSpotCountPerNeuriteLength: CCTE's Synaptogenesis and Neurite Maturation Assay in rat cortical cells for Neurite Spot Count per Neurite Length, Mundy Lab (AID 2284210)
In short: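 Synaptophysin spots per unit neurite length, measured by automated imaging of MAP2/synaptophysin/Hoechst-stained neurons. Cultures from rat cortex received chemical at DIV 7 with media change through DIV 12; glial growth arrested by AraC at DIV 5; DMSO baseline.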

[4] = CCTE_Mundy_HCI_Cortical_NOG_NeuriteLength: CCTE's Neurite Outgrowth Assay in rat cortical cells for Neurite Length, Mundy Lab (AID 2284213)
In short: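 First, rat primary cortical cells were plated and, 2 h later, given test chemical as a 1/10 dilution. Finally, βIII-tubulin immunostaining enabled automated imaging of neurite length.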

[5] = CCTE_Mundy_HCI_Cortical_Synap_Neur_Matur_NeuriteLength: CCTE's Synaptogenesis and Neurite Maturation Assay in rat cortical cells for Neurite Length, Mundy Lab (AID 2284214)
In short: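 DMSO-normalised neurite length, from high-content imaging of anti-MAP2-stained rat cortical cells fixed at DIV 12. Glia were suppressed with AraC (DIV 5) before chemical exposure from DIV 7.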

[6] = CCTE_Mundy_HCI_Cortical_Synap_Neur_Matur_SynapseCount: CCTE's Synaptogenesis and Neurite Maturation Assay in rat cortical cells for Synapse Count, Mundy Lab (AID 2284218)
In short: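 Endpoint: synapses/neuron by HCI (synaptophysin puncta on MAP2-labelled neurites, Hoechst nuclei). Rat primary cortical cells, AraC DIV 5, dosed DIV 7, fixed DIV 12; DMSO negative control.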

[7] = CCTE_Mundy_HCI_hN2_NOG_NeuriteCount: CCTE's Neurite Outgrowth Assay in human hN2 cells for Neurite Count, Mundy Lab (AID 2284219; active = hit-call score of the fitted dose curve at least 0.9, where 1 is the maximum)
In short: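 In this morphology assay, hNP1-derived neurons received test chemical 2 h post-plating and were fixed two days later in warm paraformaldehyde/sucrose containing Hoechst 33342. Neurites, labelled by rabbit anti-βIII-tubulin (1:800) and Alexa Fluor-488 (1:500), were counted automatically.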

[8] = CCTE_Mundy_HCI_hN2_NOG_NeuriteLength: CCTE's Neurite Outgrowth Assay in human hN2 cells for Neurite Length, Mundy Lab (AID 2284220; active = hit-call score of the fitted dose curve at least 0.9, where 1 is the maximum)
In short: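 Plate hNP1-derived neurons, then add chemical 2 h later as a 1/10 dilution. Stain with anti-βIII-tubulin then Alexa Fluor-488 secondary, and image automatically to measure neurite length.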

[9] = CCTE_Mundy_HCI_hN2_NOG_NeuronCount: CCTE's Neurite Outgrowth Assay in human hN2 cells for Neuron Count, Mundy Lab (AID 2284221; active = hit-call score of the fitted dose curve at least 0.9, where 1 is the maximum)
In short: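 Read-out is the number of betaIII-tubulin-positive neurons imaged by automated high-content analysis, with DMSO as negative control.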

[10] = CCTE_Mundy_HCI_Cortical_Synap_Neur_Matur_CellBodySpotCount: CCTE's Synaptogenesis and Neurite Maturation Assay in rat cortical cells for Cell Body Spot Count, Mundy Lab (AID 2284223)
In short: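 Rat cortical neurons; AraC @ DIV 5; dose + media change DIV 7; fix DIV 12; anti-MAP2/anti-synaptophysin IF, Hoechst; HCI count of soma synaptophysin puncta/neuron; DMSO = negative control.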

[11] = UKN4_HCS_LUHMES_cell_viability: Viability Assessment in the University of Konstanz (UKN) Leist Lab Neurite Outgrowth Assay in human LUHMES cells (UKN4) (AID 2284232)
In short: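 Measured in replated, 2-day-differentiated LUHMES cells treated 24 h; stained 30 min with H-33342 and calcein-AM before high-content imaging.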

[12] = UKN2_HCS_IMR90_cell_viability: Viability Assessment in the University of Konstanz (UKN) Leist Lab Neural Crest Cell Migration Assay in human induced IMR90 Pluripotent Stem Cells (UKN2) (AID 2284233);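 also: cells exposed to compound for 24 h after a 24 h migration phase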
In short: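 After calcein-AM/Hoechst staining, viability is quantified by high-content fluorescence imaging, relative to DMSO, in iPSC (IMR90)-derived neural crest cells. Exposure lasts 24 h, starting after a 24 h migration period on PLO/laminin/fibronectin coating.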

[13] = CCTE_Mundy_HCI_Cortical_NOG_NeuronCount: CCTE's Neurite Outgrowth Assay in rat cortical cells for Neuron Count, Mundy Lab (AID 2284236; active = hit-call score of the fitted dose curve at least 0.9, where 1 is the maximum;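 also: neurons counted by imaging betaIII-tubulin and Hoechst stained cortical cells; cells exposed to compound for about 48 hours before fixation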)
In short: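 Read-out: neuron number by high-content imaging of betaIII-tubulin (Alexa Fluor-488) and Hoechst-labelled rat primary cortical cells.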

[14] = CCTE_Mundy_HCI_hNP1_Casp3_7: CCTE's Caspase-Glo 3/7 Assay in human neuroprogenitor cells for Apoptosis, Mundy Lab (AID 2284240)
In short: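 Apoptosis is scored by activated caspase-3/7 luminescence in WA09-derived neural progenitor cells, measured 26.5 h after chemical dosing. Values represent gain of signal relative to DMSO vehicle.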

[15] = IUF_NPC2a_radial_glia_migration_120hr: Leibniz Research Institute for Environmental Medicine (IUF) 120-hour Neural Progenitor Cell Migration Assay for Radial Glia Migration (NPC2a) (AID 2284298)
In short: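 Readout: distance in um from sphere core edge to migration-area edge, derived from Hoechst nuclei density with a threshold-defined polynomial boundary. Spheres: hNPC, GW 16-19, 0.3 mm, on PDL/laminin; exposure 5 days; DMSO is baseline.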

[16] = IUF_NPC2a_radial_glia_migration_72hr: Leibniz Research Institute for Environmental Medicine (IUF) 72-hour Neural Progenitor Cell Migration Assay for Radial Glia Migration (NPC2a) (AID 2284299)
In short: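 Spheres of human primary neural progenitors migrate on poly-D-lysine/laminin under compound exposure at 37C, 5% CO2. The 72 h radial glia migration distance comes from brightfield images, measured manually.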

[17] = IUF_NPC3_neuronal_differentiation_120hr: Leibniz Research Institute for Environmental Medicine (IUF) 120-hour Neuronal Differentiation Assay (NPC3) (AID 2284301)
In short: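 Value is percent TUBB3-positive neurons among Hoechst-stained nuclei in the migration area, scored by trained CNN after 120 h differentiation. Primary hNPC spheres on poly-D-lysine/laminin, N2 medium, continuous dosing from day 0, half-refeed day 3; DMSO reference.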

[18] = IUF_NPC4_neurite_length_120hr: Leibniz Research Institute for Environmental Medicine (IUF) 120-hour Neuronal Morphology Assay for Neurite Length (NPC4) (AID 2284302)
In short: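 Neurite length, the mean in um across TUBB3-stained neurons, is derived by skeletonization of high-content images after 120 h differentiation. Compound exposure, 7 concentrations plus solvent control, ran from plating of hNPC spheres on poly-D-lysine/laminin, with medium half-replaced on day 3.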

[19] = IUF_NPC2-5_cytotoxicity_120hr: Cytotoxicity Assessment at 120 hours in the Leibniz Research Institute for Environmental Medicine (IUF) Neural Progenitor Cell Migration and Differentiation Assay (NPC2-5) (AID 2284307; active = hit-call score of the fitted dose curve at least 0.9, where 1 is the maximum)
In short: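 Sphere plating starts differentiation and exposure together at day 0. Compound solution is half-replaced on day 3. At 120 h, medium supernatant is taken for an LDH membrane-integrity read based on resazurin reduction to resorufin fluorescence.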

[20] = IUF_NPC2-5_cell_number_120hr: Cell Number Assessment at 120 hours in the Leibniz Research Institute for Environmental Medicine (IUF) Neural Progenitor Cell Migration and Differentiation Assay (NPC2-5) (AID 2284308);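 also: count of Hoechst-stained nuclei in migration zone around plated human neural progenitor spheres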
In short: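 hNPC spheres, one per well, PDL/laminin, N2 medium, 37C, 5% CO2. Dosing day 0 → half-medium change with fresh compound day 3 → fix 120 h. Readout: Hoechst+ nuclei count, migration area; 7 concentrations plus solvent control.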

[21] = IUF_NPC2-5_viability_120hr: Viability Assessment at 120 hours in the Leibniz Research Institute for Environmental Medicine (IUF) Neural Progenitor Cell Migration and Differentiation Assay (NPC2-5) (AID 2284312)
In short: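 Alamar blue resorufin fluorescence read after 5 days of differentiation, with compound present from day 0 and replenished at day 3. Primary hNPC spheres on laminin-coated plates, 37C; seven concentrations plus solvent control, fitted against DMSO.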

Measured: AC50

CC(=O)[O-].CC(=O)[O-].O.O.O.[Pb+2]
active: [7] 2190 nM | [8] 2070 nM | [9] 12000 nM
inactive: [1] | [2] | [3] | [4] | [5] | [6] | [10] | [11] | [12] | [13] | [14] | [15] | [16] | [17] | [18] | [19] | [20] | [21]

— PubChem BioAssay (EPA / NIEHS)
